According to the supplement of paper PMC4466140:

molecular target: AgAbp1; test: SPOT peptide array binding signal intensity (averaged, normalized) (arbitrary units (background-subtracted, floor 0; scale differs between SH3 domains)); higher = stronger binding of the SH3 domain to the peptide
Method in brief: (§1)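 Binding signal is given in arbitrary units that differ between domains and is the normalized, background-subtracted spot intensity averaged across replicates. Each GST-SH3 fusion from one of four yeast species was made in E. coli BL21(DE3), purified on glutathione Sepharose and incubated at 10 μg/ml overnight at 4°C on cellulose-bound synthetic 15-mer peptides in which cysteines were replaced by serines. Detection used anti-GST antibody, an HRP anti-mouse secondary and luminol, followed by imaging and Genespotter quantification.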

Binder | SPOT peptide array binding signal intensity
IPSRPAPKPPSSASA | 14

molecular target: AgBbc1; test: as above
Method in brief: as §1

Binder | SPOT peptide array binding signal intensity
IPSRPAPKPPSSASA | 289

molecular target: AgBem1-D1; test: as above
Method in brief: as §1

Binder | SPOT peptide array binding signal intensity
IPSRPAPKPPSSASA | 35

molecular target: AgBzz1-D1; test: as above
Method in brief: as §1

Binder | SPOT peptide array binding signal intensity
IPSRPAPKPPSSASA | 18

molecular target: AgBzz1-D2; test: as above
Method in brief: as §1

Binder | SPOT peptide array binding signal intensity
IPSRPAPKPPSSASA | 19

molecular target: AgCyk3; test: as above
Method in brief: as §1

Binder | SPOT peptide array binding signal intensity
IPSRPAPKPPSSASA | 1

molecular target: AgFus1; test: as above
Method in brief: as §1

Binder | SPOT peptide array binding signal intensity
IPSRPAPKPPSSASA | ≤ 0

molecular target: AgHof1; test: as above
Method in brief: as §1

Binder | SPOT peptide array binding signal intensity
IPSRPAPKPPSSASA | ≤ 0

molecular target: AgHse1; test: as above
Method in brief: as §1

Binder | SPOT peptide array binding signal intensity
IPSRPAPKPPSSASA | 50.5

molecular target: AgLsb1; test: as above
Method in brief: as §1

Binder | SPOT peptide array binding signal intensity
IPSRPAPKPPSSASA | 475

molecular target: AgLsb4; test: as above
Method in brief: as §1

Binder | SPOT peptide array binding signal intensity
IPSRPAPKPPSSASA | 12

molecular target: AgMyo5; test: as above
Method in brief: as §1

Binder | SPOT peptide array binding signal intensity
IPSRPAPKPPSSASA | 1790

molecular target: AgNbp2; test: as above
Method in brief: as §1

Binder | SPOT peptide array binding signal intensity
IPSRPAPKPPSSASA | 8100

molecular target: AgRvs167; test: as above
Method in brief: as §1

Binder | SPOT peptide array binding signal intensity
IPSRPAPKPPSSASA | 1.67

molecular target: AgSho1; test: as above
Method in brief: as §1

Binder | SPOT peptide array binding signal intensity
IPSRPAPKPPSSASA | ≤ 0

molecular target: AgSla1-D1-D2; test: as above
Method in brief: as §1

Binder | SPOT peptide array binding signal intensity
IPSRPAPKPPSSASA | 16

molecular target: AgSla1-D3; test: as above
Method in brief: as §1

Binder | SPOT peptide array binding signal intensity
IPSRPAPKPPSSASA | 3.25

molecular target: CaAbp1-D1; test: as above
Method in brief: as §1

Binder | SPOT peptide array binding signal intensity
IPSRPAPKPPSSASA | 102

molecular target: CaAbp1-D2; test: as above
Method in brief: as §1

Binder | SPOT peptide array binding signal intensity
IPSRPAPKPPSSASA | 128

molecular target: CaBbc1; test: as above
Method in brief: as §1

Binder | SPOT peptide array binding signal intensity
IPSRPAPKPPSSASA | 1300

molecular target: CaBem1-D1; test: as above
Method in brief: as §1

Binder | SPOT peptide array binding signal intensity
IPSRPAPKPPSSASA | 1620

molecular target: CaBzz1-D1; test: as above
Method in brief: as §1

Binder | SPOT peptide array binding signal intensity
IPSRPAPKPPSSASA | 1550

molecular target: CaBzz1-D2; test: as above
Method in brief: as §1

Binder | SPOT peptide array binding signal intensity
IPSRPAPKPPSSASA | 1510

molecular target: CaCyk3; test: as above
Method in brief: as §1

Binder | SPOT peptide array binding signal intensity
IPSRPAPKPPSSASA | 190

molecular target: CaFus1; test: as above
Method in brief: as §1

Binder | SPOT peptide array binding signal intensity
IPSRPAPKPPSSASA | 30

molecular target: CaHof1; test: as above
Method in brief: as §1

Binder | SPOT peptide array binding signal intensity
IPSRPAPKPPSSASA | ≤ 0

molecular target: CaHse1; test: as above
Method in brief: as §1

Binder | SPOT peptide array binding signal intensity
IPSRPAPKPPSSASA | 1.25

molecular target: CaLsb1; test: as above
Method in brief: as §1

Binder | SPOT peptide array binding signal intensity
IPSRPAPKPPSSASA | 1.25

molecular target: CaLsb4; test: as above
Method in brief: as §1

Binder | SPOT peptide array binding signal intensity
IPSRPAPKPPSSASA | 53.5

molecular target: CaMyo5; test: as above
Method in brief: as §1

Binder | SPOT peptide array binding signal intensity
IPSRPAPKPPSSASA | 156

molecular target: CaNbp2; test: as above
Method in brief: as §1

Binder | SPOT peptide array binding signal intensity
IPSRPAPKPPSSASA | 4920

molecular target: CaRvs167; test: as above
Method in brief: as §1

Binder | SPOT peptide array binding signal intensity
IPSRPAPKPPSSASA | 17

molecular target: CaRvs167-3; test: as above
Method in brief: as §1

Binder | SPOT peptide array binding signal intensity
IPSRPAPKPPSSASA | 2

molecular target: CaSho1; test: as above
Method in brief: as §1

Binder | SPOT peptide array binding signal intensity
IPSRPAPKPPSSASA | ≤ 0

molecular target: CaSla1-D1-D2; test: as above
Method in brief: as §1

Binder | SPOT peptide array binding signal intensity
IPSRPAPKPPSSASA | 2030

molecular target: CaSla1-D3; test: as above
Method in brief: as §1

Binder | SPOT peptide array binding signal intensity
IPSRPAPKPPSSASA | 46.5

molecular target: ScAbp1; test: as above
Method in brief: as §1

Binder | SPOT peptide array binding signal intensity
IPSRPAPKPPSSASA | 65

molecular target: ScBbc1; test: as above
Method in brief: as §1

Binder | SPOT peptide array binding signal intensity
IPSRPAPKPPSSASA | 502

molecular target: ScBem1-D1; test: as above
Method in brief: as §1

Binder | SPOT peptide array binding signal intensity
IPSRPAPKPPSSASA | ≤ 0

molecular target: ScBzz1-D1; test: as above
Method in brief: as §1

Binder | SPOT peptide array binding signal intensity
IPSRPAPKPPSSASA | 16

molecular target: ScBzz1-D2; test: as above
Method in brief: as §1

Binder | SPOT peptide array binding signal intensity
IPSRPAPKPPSSASA | 10

molecular target: ScCyk3; test: as above
Method in brief: as §1

Binder | SPOT peptide array binding signal intensity
IPSRPAPKPPSSASA | ≤ 0

molecular target: ScFus1; test: as above
Method in brief: as §1

Binder | SPOT peptide array binding signal intensity
IPSRPAPKPPSSASA | 4

molecular target: ScHof1; test: as above
Method in brief: as §1

Binder | SPOT peptide array binding signal intensity
IPSRPAPKPPSSASA | 1

molecular target: ScHse1; test: as above
Method in brief: as §1

Binder | SPOT peptide array binding signal intensity
IPSRPAPKPPSSASA | 40

molecular target: ScLsb1; test: as above
Method in brief: as §1

Binder | SPOT peptide array binding signal intensity
IPSRPAPKPPSSASA | 6

molecular target: ScLsb2; test: as above
Method in brief: as §1

Binder | SPOT peptide array binding signal intensity
IPSRPAPKPPSSASA | 55

molecular target: ScLsb3; test: as above
Method in brief: as §1

Binder | SPOT peptide array binding signal intensity
IPSRPAPKPPSSASA | 197

molecular target: ScLsb4; test: as above
Method in brief: as §1

Binder | SPOT peptide array binding signal intensity
IPSRPAPKPPSSASA | 9

molecular target: ScMyo3; test: as above
Method in brief: as §1

Binder | SPOT peptide array binding signal intensity
IPSRPAPKPPSSASA | 3540

molecular target: ScMyo5; test: as above
Method in brief: as §1

Binder | SPOT peptide array binding signal intensity
IPSRPAPKPPSSASA | 1990

molecular target: ScNbp2; test: as above
Method in brief: as §1

Binder | SPOT peptide array binding signal intensity
IPSRPAPKPPSSASA | 5880

molecular target: ScPex13; test: as above
Method in brief: as §1

Binder | SPOT peptide array binding signal intensity
IPSRPAPKPPSSASA | 2620

molecular target: ScRvs167; test: as above
Method in brief: as §1

Binder | SPOT peptide array binding signal intensity
IPSRPAPKPPSSASA | 149

molecular target: ScSho1; test: as above
Method in brief: as §1

Binder | SPOT peptide array binding signal intensity
IPSRPAPKPPSSASA | ≤ 0

molecular target: ScSla1-D1-D2; test: as above
Method in brief: as §1

Binder | SPOT peptide array binding signal intensity
IPSRPAPKPPSSASA | 6020

molecular target: ScSla1-D3; test: as above
Method in brief: as §1

Binder | SPOT peptide array binding signal intensity
IPSRPAPKPPSSASA | 233

molecular target: SpAbp1-D1; test: as above
Method in brief: as §1

Binder | SPOT peptide array binding signal intensity
IPSRPAPKPPSSASA | 40

molecular target: SpBbc1; test: as above
Method in brief: as §1

Binder | SPOT peptide array binding signal intensity
IPSRPAPKPPSSASA | 65

molecular target: SpBzz1-D1; test: as above
Method in brief: as §1

Binder | SPOT peptide array binding signal intensity
IPSRPAPKPPSSASA | 404

molecular target: SpBzz1-D2; test: as above
Method in brief: as §1

Binder | SPOT peptide array binding signal intensity
IPSRPAPKPPSSASA | 71.5

molecular target: SpCyk3; test: as above
Method in brief: as §1

Binder | SPOT peptide array binding signal intensity
IPSRPAPKPPSSASA | 2

molecular target: SpHof1; test: as above
Method in brief: as §1

Binder | SPOT peptide array binding signal intensity
IPSRPAPKPPSSASA | ≤ 0

molecular target: SpHof1-2; test: as above
Method in brief: as §1

Binder | SPOT peptide array binding signal intensity
IPSRPAPKPPSSASA | ≤ 0

molecular target: SpHof1-3; test: as above
Method in brief: as §1

Binder | SPOT peptide array binding signal intensity
IPSRPAPKPPSSASA | ≤ 0

molecular target: SpHse1; test: as above
Method in brief: as §1

Binder | SPOT peptide array binding signal intensity
IPSRPAPKPPSSASA | 52

molecular target: SpLsb1; test: as above
Method in brief: as §1

Binder | SPOT peptide array binding signal intensity
IPSRPAPKPPSSASA | 13.5

molecular target: SpLsb4; test: as above
Method in brief: as §1

Binder | SPOT peptide array binding signal intensity
IPSRPAPKPPSSASA | 136

molecular target: SpMyo1; test: as above
Method in brief: as §1

Binder | SPOT peptide array binding signal intensity
IPSRPAPKPPSSASA | 3740

molecular target: SpNbp2; test: as above
Method in brief: as §1

Binder | SPOT peptide array binding signal intensity
IPSRPAPKPPSSASA | 65

molecular target: SpPex13; test: as above
Method in brief: as §1

Binder | SPOT peptide array binding signal intensity
IPSRPAPKPPSSASA | 93.5

molecular target: SpRvs167; test: as above
Method in brief: as §1

Binder | SPOT peptide array binding signal intensity
IPSRPAPKPPSSASA | 202

molecular target: SpSla1-D1-D2; test: as above
Method in brief: as §1

Binder | SPOT peptide array binding signal intensity
IPSRPAPKPPSSASA | ≤ 0

molecular target: SpSla1-D3; test: as above
Method in brief: as §1

Binder | SPOT peptide array binding signal intensity
IPSRPAPKPPSSASA | 3
